According to ChEMBL document CHEMBL3988442, “University of Dundee, Small-Polar-MMV Screening Library” (2021):
Screen size: about 48,000 compounds; about 13,000 (27%) showed an effect of 50% or more. The list shows a part of the results.

tested on: Wolbachia pipientis; test: Anti-Wolbachia Cell-Based Screen; format: functional; design: scale not given: in the data most compounds retested in dose-response had high values; settings: 5 µM

| Structure (SMILES) | Percent Effect |
| --- | --- |
| c1nc2onc(C3CC3)c2cc1-c1nnc(C2CC2)o1 | -6.537% |
| COC(=O)c1ccc(C(=O)NCc2ccc(Br)cc2)cn1 | 0.8592% |
| CCc1nc(CN2CCN(C(=O)c3csc(C(C)C)n3)CC2)no1 | -9.148% |
| Cc1ccoc1C(=O)NCCOc1ncc(Cl)cc1Cl | -11.16% |
| CC(C)c1nnc(NC(=O)N2CCCC2c2ccncc2)s1 (stereo not given) | 0.4499% |
| Cc1ccc(N2N=C(C(=O)NCC3CC3)S(=O)(=O)c3cccnc32)cc1 | 113.2% |
| O=C(NCc1ccccn1)[C@@]12CCO[C@@H]1CCN(Cc1ccccn1)C2.O=C(O)C(F)(F)F.O=C(O)C(F)(F)F.O=C(O)C(F)(F)F | 100.7% |
| COc1cccc(SCC(=O)N2CCC(N3CCCC(O)C3)CC2)c1 (stereo not given) | 2.194% |
| CSc1ccc(NCC(=O)Nc2c(C)nn(C)c2C)cc1F | -13.07% |
| O=C(NCCNC1CCN(c2nccs2)CC1)c1cccs1 | -5.805% |
| O=C(CN1CCCS1(=O)=O)Nc1ccc(OC2CCCC2)c(Cl)c1 | -10.49% |
| O=C(c1c2c(N3CCOCC3)ncnc2n2ccccc12)N1CCCC1 | -0.1651% |
| CC(C)C(NC(N)=O)C(=O)N1CCN(c2ccccc2Cl)C(=O)C1 (stereo not given) | 3.196% |
| NC(=O)CSCCC(=O)N1CCCC1c1ccsc1 (stereo not given) | -6.046% |
| C[C@@H](CO)Nc1nccc(-c2cnc3sc(Cl)cn3c2=O)n1 | 101.5% |
| Cc1cccc(N2CCc3ncnc(C4CC4)c3CC2)n1.O=C(O)C(F)(F)F | -0.7923% |
| COCCc1noc(CN2CCCC2c2c(C)nn(C)c2C)n1 (stereo not given) | 1.097% |
| O=C(Nc1cnc(C2CC2)nc1)N1CCCC1 | -9.25% |
| Cc1ccccc1CNC(=O)N1CCC(n2cncn2)CC1 | 111.6% |
| COc1ccc(CN2CCO[C@H]3[C@H](OCCN4CCCC4)CC[C@@H]32)cc1.O=C(O)C(F)(F)F.O=C(O)C(F)(F)F | 97.25% |
| CCCC(=O)N1C[C@@H]2CCN(c3cnccn3)C[C@@H]2C1.O=C(O)C(F)(F)F | 107.8% |
| Cc1nc(CN2CCCN(C(=O)c3c(C)noc3C)CC2)cs1 | 14.06% |
| CCOCc1ncn2c1CN(S(=O)(=O)c1cccs1)CCC2 | -7.324% |
| CN1CCCC2(CCN(C(=O)Cn3ncc4ccccc4c3=O)C2)C1=O (stereo not given) | 88.86% |
| O=C(NCC1CC1)c1cc2c(s1)CCN2C(=O)c1ccc(F)cc1 | 95.26% |
| CC(=O)Nc1cccc(Cn2nc(C)nc2C)c1 | 5.981% |
| Nc1nc(N2CCCCC2)ncc1C(=O)NCc1ccc(F)c(Cl)c1 | 94.05% |

| Structure (SMILES) | Percent Effect |
| --- | --- |
| Cc1cc(S(C)(=O)=O)c(C)c(S(=O)(=O)NCC2CCC2)c1 | -2.164% |
| CC(C)N1CCN(C(=O)c2ccccc2NCc2cccnc2)CC1 | 80.75% |
| CC(=O)NCC(=O)N1CCc2c(CNc3ncccn3)cncc2C1.Cl | -3.566% |
| O=C(c1cc(COc2ccc3c(c2)OCO3)[nH]n1)N1CCCO1 | -2.662% |
| CCS(=O)(=O)N1CCC2(CN(C(=O)c3cn(C)cn3)C2)C1 | -4.508% |
| CCOc1cc(CNC(=O)N2CCC(Cc3cnn(C)c3)C2)ccn1 (stereo not given) | 0.1866% |
| COCCCN1CC2(CCN(C(=O)c3ccc(=O)n(C)c3)CC2)CC1=O | 118.9% |
| CCOCCn1c(=O)[nH]c2cc(C(=O)N(C)Cc3nc(C)cs3)ccc21 | -23.7% |
| CN(C)c1cccc(C2CCCN2S(N)(=O)=O)c1 (stereo not given) | -8.581% |
| CC(C)C[C@H](N)C(=O)N1CCSc2ccccc2C1.Cl | 104.5% |
| O=C(NCCCN1CCN(c2ncccn2)CC1)Nc1ccccn1 | 10.78% |
| Cc1oc(-c2ccc(F)cc2F)nc1CN1C[C@@H](C)O[C@@H](C)C1 | 30.19% |
| O=C(NC1CC1)N1CCC2(CC1)C(=O)NCCN2Cc1ccccc1.O=C(O)C(F)(F)F | -18.73% |
| Cc1nn(C)c(N2CCOCC2)c1CNC(c1cccs1)C(C)C (stereo not given) | 11.33% |
| CCCc1ccc(S(=O)(=O)NC2(CC(N)=O)CCC2)cc1 | -11.45% |
| Cc1cc(C)c2c(c1)NC(=O)C2CC(=O)O (stereo not given) | 18.62% |
| O=C(Nc1ccncc1)NC1CCN(c2ccccc2OC(F)F)C1 (stereo not given) | -11.28% |
| CCCn1cnnc1CNC1CCSC1 (stereo not given) | 5.781% |
| Cc1nn(C)c(C)c1NC(=O)CNc1cccc(CC(F)(F)F)c1 | -3.048% |
| COc1ccccc1NCC(=O)NCc1scnc1C | -10.76% |
| COc1cc(C)sc1C(=O)N1CC(c2cccnc2)C1 | -11.08% |
| COCCN1CCN(CCCc2nnnn2-c2ccccc2)CC1 | -6.154% |
| COc1ccc(C(C)NCc2c[nH]nc2C)cc1Br.Cl (stereo not given) | 2.435% |
| Cc1ccc([C@@H]2CN(S(=O)(=O)c3cc(C)ccc3F)C[C@H]2N(C)C)cc1 | -17.89% |
| CNC(=O)C1Cn2ccnc2C2(CCN(C(=O)NC3CCCC3)CC2)O1 (stereo not given) | 96.32% |
| CC(=O)N1[C@H](Cn2cncn2)C[C@@H]2CN(Cc3nccs3)CC[C@@H]21 | 4.372% |
| CCOCCCn1c(NC(=O)c2cc(C)no2)nc2ccccc21 | 106.1% |

| Structure (SMILES) | Percent Effect |
| --- | --- |
| CCOC[C@]12COC[C@H]1CN(Cc1ccc3c(c1)OCO3)C2.O=C(O)C(F)(F)F | 94.03% |
| COc1cccc(S(=O)(=O)NC(=O)c2c(C)noc2C(C)C)c1 | -5.099% |
| Cc1cc(CN2CCC(CNC(=O)c3ccc(C#N)cc3)C2)[nH]n1 (stereo not given) | -6.827% |
| Cc1cc(CN2CCN(c3ccc4nncn4n3)CC2)no1 | 96.25% |
| COc1c(CNCc2cccc(Cn3ccnc3)c2)c(C)nn1C | -8.562% |
| Cc1ccc(-c2nc(CN3CCn4c(nnc4C4CC4)C3)cs2)o1 | 3.918% |
| CC(C)(C)NC(=O)CNC(=O)CCc1ccccc1Br | 12.72% |
| O=C(CN1CCCC(c2ccc(C(=O)O)cc2)C1)NC1CC1 (stereo not given) | -9.643% |
| c1cncc(CN2CCCCC2c2ccc(Nc3cnccn3)nc2)c1 (stereo not given) | 73.84% |
| O=C(NCCSCc1ccc(Br)s1)C1CCCN(C(=O)c2cccs2)C1 (stereo not given) | -11.8% |
| CCc1ccccc1OCCN1C[C@@H](NS(C)(=O)=O)[C@H](C(C)C)C1 | 0.8676% |
| O=C(C1=CC2(CCN(CCO)CC2)c2ccccc21)N1CCCC1.O=C(O)C(F)(F)F | -8.81% |
| Cn1cccc(NC(=O)COc2ccc(Cl)cc2)c1=O | -8.548% |
| CCS(=O)(=O)CC(C)NC(=O)N(C)Cc1cc(Cl)cn1C (stereo not given) | -1.914% |
| Cc1nc(Nc2ncccn2)cc(C2CCCN2C2CCOCC2)n1 (stereo not given) | -10.06% |
| Cn1ccc(NC2CCN(C3CC3)C2=O)n1 (stereo not given) | -4.974% |
| O=C(O)C1(Oc2ccccc2)CCN(c2ccncc2)CC1 | -10.06% |
| NCCc1nc(N(Cc2cncs2)C2CC2)c2ccccc2n1 | -5.048% |
| CCN(CCNC(=O)c1ccccc1Br)C1CC1 | -1.027% |
| CN1C(=O)C2(CCN(C(=O)c3ccccc3)CC2)c2cc(F)ccc21.Cl | -1.303% |
| CCNC(=O)CCC(=O)N1CCC(Oc2cc(C)ccc2C)CC1 | 108% |
| CN(C)c1ncccc1NC(=O)COC1CCCC1 | 0.222% |
| CC(C)c1nc(CN(C)S(=O)(=O)c2cccs2)cs1 | 0.03171% |
| CC(C)c1noc(CN2CCC3(CCCO3)CCC2=O)n1 (stereo not given) | -7.858% |
| COC(=O)c1cccc2nc([C@H]3CCN(C4CCN(C)CC4)C3)oc12 | -2.242% |
| CSc1ncc(C(=O)N2CCN(c3ccccc3C)CC2C)cn1 (stereo not given) | -7.257% |
| Cc1ccc(NC(=O)N2CCOC(C)(c3cnn(C)c3)C2)c(C)c1 (stereo not given) | 16.86% |

| Structure (SMILES) | Percent Effect |
| --- | --- |
| O=C(Nc1cccn(CC(F)(F)F)c1=O)c1ccc(F)cc1 | 7.272% |
| O=C(CC1CC1)N1CCN(Cc2cccnc2)c2ncccc2C1.O=C(O)C(F)(F)F.O=C(O)C(F)(F)F | 108.8% |
| O=C(NC1(c2nc(C3CC3)no2)CCCCC1)c1ccncc1 | -8.803% |
| CCCN1CCC2(C1)c1ccccc1S(=O)(=O)N2Cc1ccc(F)cc1 (stereo not given) | 8.528% |
| CC(C)c1cccc(-n2cc(O)c(C(=O)NCCCn3cccn3)n2)c1 | -4.081% |
| COc1cccc(Oc2nc(C)c(C(=O)O)s2)c1OC | 116.8% |
| CC(C)(C)c1nc(CN2CCOC(Cn3cncn3)C2)cs1 (stereo not given) | 103.7% |
| CC(C)(C#N)C(=O)Nc1nccn1Cc1ccc(Br)cc1 | -2.576% |
| CCOCC(O)CN1CCN(C(=O)c2cccc(OC)c2)CC1 (stereo not given) | 88.95% |
| O=C(NCC1(CO)CC1)c1ccccc1F | -18.48% |
| COc1c(C2CCCN2CC(=O)NCc2ccccn2)c(C)nn1C (stereo not given) | 101.4% |
| Cc1nc(-c2cc(C(=O)NC(C)(C(=O)O)C(C)C)co2)cs1 (stereo not given) | 1.094% |
| Cc1nc(CN2CCc3nc(N4CCCC4)nc(NC(C)C)c3C2)cs1 | -7.957% |
| O=C(c1ccc(Cl)cc1)N1CCC2(C1)C(=O)Nc1ccccc12 (stereo not given) | 123% |
| COC(=O)c1ccc(S(=O)(=O)NCc2cccnc2N(C)C)cc1 | -18.83% |
| CCN(C)c1ccc(C(=O)NCCCc2ccccn2)cn1 | 1.401% |
| CS(=O)(=O)NCCCN1CCCC1Cc1ccccc1 (stereo not given) | -4.416% |
| COCc1cncc2c1CCN(C(=O)c1cscn1)C2 | 104.1% |
| CN(C)C(=O)CCS(=O)(=O)Cc1cc(Cl)c2c(c1)OCO2 | 106.6% |
| O=C(OCc1ccccc1)C1CCCN1Cc1nc(C2CC2)no1 (stereo not given) | 13.28% |
| Cc1cncc(C(=O)N2CCNCC2C(=O)Nc2ccc(C)nc2)c1 (stereo not given) | 4.535% |
| CCCSc1ncc(-c2nccn2CCC(N)=O)cn1 | -44.89% |
| NC(=O)C1CCN(CCc2ccc(NCc3ccsc3)cc2)CC1 | -14.27% |
| Cn1c(C(=O)N2CCOCC2)nc2c1CCN(c1ncccn1)C2 | -2.522% |
